Assay [1] is described as follows: ATG_GLI_CIS: Attagene CIS-FACTORIAL HepG2 Assay for human Zinc Finger Protein GLI1 (AID 2282945; active = hit-call score of the fitted dose curve at least 0.9, where 1 is the maximum; inactive = score below 0.9). The conditions noted are these: HepG2, Attagene cis-factorial reporter mRNA, GLI element; actives raise or lower the signal. In a few lines:
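Bidirectional curve fits relative to DMSO, using reporter mRNA levels from RT-PCR plus capillary electrophoresis. Cells were HepG2 transiently carrying cis-regulated reporter constructs, harvested 24 h after dosing.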

The target of assay [2] is Hepatocyte nuclear factor 6 (Homo sapiens) (UniProt Q9UBC0). The experiment in a line: ATG_HNF6_CIS: Attagene CIS-FACTORIAL HepG2 Assay for human Hepatocyte Nuclear Factor 6 (HNF6) (AID 2282952; active = hit-call score of the fitted dose curve at least 0.9, where 1 is the maximum; inactive = score below 0.9). The following applies: HepG2 Attagene cis-factorial HNF6 reporter transcription; actives raise or lower the signal. In a few lines:
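Endogenous transcription factor activity in human HepG2 liver cells was captured through cis-regulated reporter constructs. After 24 h treatment, reporter mRNA was measured by RT-PCR with capillary electrophoresis, and activity was fitted in both directions relative to DMSO.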

Assay [3] in a line: ATG_PBREM_CIS: Attagene CIS-FACTORIAL HepG2 Assay for human Phenobarbital-responsive Enhancer Module (PBREM) (AID 2282955; active = hit-call score of the fitted dose curve at least 0.9, where 1 is the maximum; inactive = score below 0.9). The conditions noted are these: HepG2 PBREM cis-reporter, Attagene multiplexed transcription; actives raise or lower the signal. The method in brief: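 Measures endogenous factor action on a phenobarbital-responsive enhancer module. HepG2 transiently carrying cis reporters, 24 h treatment, mRNA read-out by RT-PCR plus capillary electrophoresis.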

The target of assay [4] is Signal transducer and activator of transcription 3 (Homo sapiens) (UniProt P40763). The experiment in a line: ATG_STAT3_CIS: Attagene CIS-FACTORIAL HepG2 Assay for human Signal Transducer and Activator of Transcription 3 (STAT3) (AID 2282963; active = hit-call score of the fitted dose curve at least 0.9, where 1 is the maximum; inactive = score below 0.9). The conditions noted are these: HepG2, Attagene cis-factorial STAT3 reporter transcription; actives raise or lower the signal. In a few lines: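 Cis-factorial format: endogenous transcription factors in HepG2 drive transfected reporter units. After 24 h treatment, reporter RNA was reverse-transcribed, amplified, FAM-labelled and HpaI-digested before CE analysis; activity scored in both directions against DMSO.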
Signal transducer and activator of transcription 3 (Homo sapiens), sequence (P40763 whole entry, looked up): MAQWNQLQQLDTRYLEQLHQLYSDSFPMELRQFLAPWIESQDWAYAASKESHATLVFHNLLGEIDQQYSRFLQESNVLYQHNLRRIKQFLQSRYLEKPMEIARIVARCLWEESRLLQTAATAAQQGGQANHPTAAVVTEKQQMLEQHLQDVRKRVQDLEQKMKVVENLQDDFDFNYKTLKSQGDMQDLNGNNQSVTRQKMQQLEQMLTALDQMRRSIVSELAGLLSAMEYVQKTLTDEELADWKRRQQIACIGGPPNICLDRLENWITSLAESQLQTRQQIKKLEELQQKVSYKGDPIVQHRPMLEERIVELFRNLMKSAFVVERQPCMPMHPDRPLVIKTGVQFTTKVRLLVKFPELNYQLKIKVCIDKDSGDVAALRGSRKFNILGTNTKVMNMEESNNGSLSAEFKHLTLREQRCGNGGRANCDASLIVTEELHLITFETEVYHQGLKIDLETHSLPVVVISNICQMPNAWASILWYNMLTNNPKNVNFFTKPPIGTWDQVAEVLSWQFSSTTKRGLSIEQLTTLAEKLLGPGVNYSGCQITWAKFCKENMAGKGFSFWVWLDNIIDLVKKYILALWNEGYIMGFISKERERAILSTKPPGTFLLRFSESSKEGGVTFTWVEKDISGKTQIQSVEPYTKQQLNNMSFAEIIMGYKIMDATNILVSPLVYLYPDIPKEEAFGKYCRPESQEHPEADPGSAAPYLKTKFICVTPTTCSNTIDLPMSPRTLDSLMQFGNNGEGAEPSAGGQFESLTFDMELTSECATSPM

Assay [5] in a line: ATG_M_06_TRANS: Attagene TRANS-FACTORIAL HepG2 Assay for M06 Transcription Factor (Internal Marker) (AID 2282983). The conditions noted are these: HepG2 Attagene TRANS M06 internal marker reporter. In a few lines:
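Human liver HepG2 cells bearing transiently transfected chimeric NR-GAL4 reporter units were treated with chemicals for 24 h. Total RNA was reverse-transcribed, reporter sequences amplified and labelled, then quantified by capillary electrophoresis. Activity was fitted upward relative to DMSO.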

The nature of assay [6]: ATG_NF_kB_CIS: Attagene CIS-FACTORIAL HepG2 Assay for human Nuclear Factor Kappa B (NF-kB) (AID 2282991; active = hit-call score of the fitted dose curve at least 0.9, where 1 is the maximum; inactive = score below 0.9). The following applies: HepG2 Attagene cis-factorial NF-kB reporter mRNA; actives raise or lower the signal. The method in brief:
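Fluorescence of labelled RT-PCR products separated by capillary electrophoresis gives reporter mRNA levels from transfected HepG2 cells exposed 24 h; values are fitted in both directions relative to DMSO.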

Assay [7] in a line: ATG_Oct_MLP_CIS: Attagene CIS-FACTORIAL HepG2 Assay for human Octamer-Binding Transcription Factor (Oct) (AID 2282993; active = hit-call score of the fitted dose curve at least 0.9, where 1 is the maximum; inactive = score below 0.9). The conditions noted are these: HepG2 Attagene cis-factorial Oct reporter, mRNA; actives raise or lower the signal. In a few lines:
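Cells of the HepG2 line express promoter-controlled reporter sequences whose mRNA levels, after 24 h treatment, are measured by RT-PCR and capillary electrophoresis. Increases and decreases are scored relative to DMSO.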

In assay [8] the target is human Peroxisome Proliferator-activated Receptor alpha (PPARa), PPARA (gene 5465) (UniProt Q07869). Description: ATG_PPARa_TRANS: Attagene TRANS-FACTORIAL HepG2 Assay for human Peroxisome Proliferator-activated Receptor alpha (PPARa) (AID 2283001).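 For AC50: potency for gain of reporter signal over DMSO so agonist or activator.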 In a few lines: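 Transfected HepG2 cells treated with test chemical for 24 h. RNA isolated, reverse-transcribed with oligo(dT), PCR-amplified, FAM-labelled and HpaI-digested. Fragments sized by capillary electrophoresis; gain-of-signal fit relative to DMSO.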
human Peroxisome Proliferator-activated Receptor alpha (PPARa), PPARA (gene 5465), sequence (Q07869 whole entry, looked up, the tested form may be a part): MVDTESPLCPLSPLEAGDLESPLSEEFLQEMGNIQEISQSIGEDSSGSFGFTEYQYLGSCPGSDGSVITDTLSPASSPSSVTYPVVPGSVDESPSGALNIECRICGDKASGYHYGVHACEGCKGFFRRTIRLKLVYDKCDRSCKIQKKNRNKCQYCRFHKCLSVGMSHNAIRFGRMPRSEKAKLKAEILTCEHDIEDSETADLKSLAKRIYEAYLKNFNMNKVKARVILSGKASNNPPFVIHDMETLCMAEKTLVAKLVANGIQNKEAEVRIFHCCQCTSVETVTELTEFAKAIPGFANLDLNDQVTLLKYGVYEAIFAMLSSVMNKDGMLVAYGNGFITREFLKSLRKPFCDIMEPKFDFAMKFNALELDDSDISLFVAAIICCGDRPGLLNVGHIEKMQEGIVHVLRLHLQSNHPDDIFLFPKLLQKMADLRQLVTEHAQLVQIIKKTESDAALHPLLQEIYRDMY

Assay [9] addresses human Retinoid X Receptor beta (RXRb), RXRB (gene 6257) (UniProt P28702). The experiment in a line: ATG_RXRb_TRANS: Attagene TRANS-FACTORIAL HepG2 Assay for human Retinoid X Receptor beta (RXRb) (AID 2283013). In a few lines:
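Read-out: reporter mRNA induction via RT-PCR plus capillary electrophoresis fluorescence, analysed as signal increase relative to DMSO. Cells were human HepG2, transiently transfected with GAL4-UAS reporter constructs and chimeric receptor-Gal4 fusions, dosed for 24 h.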

The nature of assay [10]: TOX21_p53_BLA_p2_viability: Viability Assessment in the Tox21 HCT-116 p53 Agonism Beta-lactamase Assay, Phase 2 (AID 2283591).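 Note: compound exposure lasted 16 h at 37 °C; actives lower the ATP signal meaning cytotoxicity.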 In a few lines:
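Cytotoxicity readout: CellTiter-Glo ATP luminescence, 30 min at room temperature, after the beta-lactamase read. Cells were HCT116 exposed 16 h at 37C to compounds pin-transferred at 217-fold dilution from DMSO stocks.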

The nature of assay [11]: TOX21_p53_BLA_p3_viability: Viability Assessment in the Tox21 HCT-116 p53 Agonism Beta-lactamase Assay, Phase 3 (AID 2283593).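 Note: cells exposed to compound for 16 h before reading.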 The method in brief:
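Cellular ATP was quantified by CellTiter-Glo luminescence, read after 30 min at room temperature. Beforehand, HCT116 cells (4000/well) received compound 5 h post-seeding, 217-fold diluted from DMSO, then incubated 16 h at 37C.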

Assay [12] has as its target Cellular tumor antigen p53 (Homo sapiens) (UniProt P04637). Description: TOX21_p53_BLA_p3_ratio: Tox21 HCT-116 p53 Agonism Beta-lactamase Assay, Ratio, Phase 3 (AID 2283596). In a few lines: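 Cells were seeded at 4000/well, rested 5 h at 37C, then dosed with DMSO compound solutions (217-fold dilution) for 16 h. CCF4-AM substrate was loaded for 2 h at room temperature, and the 460/530 nm emission ratio was fitted for gain of signal versus DMSO.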

The nature of assay [13]: TOX21_p53_BLA_p5_viability: Viability Assessment in the Tox21 HCT-116 p53 Agonism Beta-lactamase Assay, Phase 5 (AID 2283600). The method in brief:
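Viability is taken from cellular ATP content, measured by luciferase luminescence in the same wells after the beta-lactamase ratio read. Cells are seeded at 4000 per well and exposed to DMSO-dissolved compounds, diluted 217-fold, for 16 h.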

The target in assay [14] is Cellular tumor antigen p53 (Homo sapiens) (UniProt P04637). Description: TOX21_p53_BLA_p4_ratio: Tox21 HCT-116 p53 Agonism Beta-lactamase Assay, Ratio, Phase 4 (AID 2283601). In a few lines:
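Signal is the blue/green (460nm/530nm) ratio of cleaved versus uncleaved CCF4-AM substrate, read after 2 h substrate loading. Cells were HCT116 carrying the p53-responsive beta-lactamase reporter, dosed 16 h at 37C, 5% CO2; CellTiter-Glo measured in parallel.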

The target in assay [15] is Heat shock factor protein 1 (Homo sapiens) (UniProt Q00613). Description: ATG_HSE_CIS: Attagene CIS-FACTORIAL HepG2 Assay for human Heat Shock Transcription Factor 1 (HSE) (AID 2282953; active = hit-call score of the fitted dose curve at least 0.9, where 1 is the maximum; inactive = score below 0.9). The conditions noted are these: HepG2 HSE cis-reporter, Attagene RNA transcription; actives raise or lower the signal. In a few lines:
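After a 24 h incubation with test chemical, transfected HepG2 cells were harvested for RNA; reporter transcripts were measured by RT-PCR and capillary electrophoresis. Values reflect gain or loss of signal relative to DMSO.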

A short description of assay [16]: ATG_SREBP_CIS: Attagene CIS-FACTORIAL HepG2 Assay for human Sterol Regulatory Element Binding (SREBP) (AID 2282962; active = hit-call score of the fitted dose curve at least 0.9, where 1 is the maximum; inactive = score below 0.9). The following applies: HepG2 Attagene cis-factorial SREBP reporter, mRNA; actives raise or lower the signal. The method in brief: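 Endogenous factor activity is measured in HepG2 through multiplexed reporter units under cis-element control. Following a 24 h incubation, reporter transcripts are reverse-transcribed, PCR-amplified and sized by capillary electrophoresis; activity is fitted in both directions relative to DMSO.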

Assay [17] concerns the target Hepatocyte nuclear factor 4-alpha (Homo sapiens) (UniProt P41235). Description: ATG_HNF4a_TRANS: Attagene TRANS-FACTORIAL HepG2 Assay for human Hepatocyte Nuclear Factor 4 alpha (HNF4a) (AID 2282982). The conditions noted are these: HepG2 HNF4a transactivation reporter, mRNA readout. The method in brief:
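Multiplexed reporter assay: transfected HepG2, 24 h exposure, total RNA → oligo(dT) RT → PCR → 6-FAM extension → HpaI digest → CE fluorescence. DMSO = negative control.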

Assay [18] is described as follows: ATG_NRF2_ARE_CIS: Attagene CIS-FACTORIAL HepG2 Assay for human Nuclear Factor Erythroid 2 Related Factor 2 (NFR2) response to Antioxidant Response Elements (ARE) (AID 2282992; active = hit-call score of the fitted dose curve at least 0.9, where 1 is the maximum; inactive = score below 0.9). The conditions noted are these: HepG2 Attagene ARE/NRF2 reporter, transcription factor activity; actives raise or lower the signal. The method in brief:
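Endogenous transcription factor activity in human liver HepG2 cells is tracked via a cis-element-driven reporter within a multiplexed set. mRNA induction is read by RT-PCR and capillary electrophoresis after 24 h, with DMSO as baseline.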

A short description of assay [19]: ATG_GRE_CIS: Attagene CIS-FACTORIAL HepG2 Assay for human Glucocorticoid Response Elements (GRE) (AID 2282947; active = hit-call score of the fitted dose curve at least 0.9, where 1 is the maximum; inactive = score below 0.9). The conditions noted are these: HepG2 GRE cis-reporter, Attagene multiplex mRNA; actives raise or lower the signal. In a few lines:
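Multiplexed cis-reporter mRNA induction, HepG2, 24 h post-dose. RT-PCR, FAM-labelled, HpaI-digested amplicons by CE. Bidirectional fit vs DMSO.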

The target of assay [20] is Cellular tumor antigen p53 (Homo sapiens) (UniProt P04637). The experiment in a line: TOX21_p53_BLA_p5_ratio: Tox21 HCT-116 p53 Agonism Beta-lactamase Assay, Ratio, Phase 5 (AID 2283599). In a few lines:
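Beta-lactamase reporter ratio (blue 460 nm over green 530 nm, 405 nm excitation) after 2 h CCF4-AM loading, in HCT-116 cells exposed 16 h at 37 C to compounds pinned at 217-fold dilution. Increases relative to DMSO baseline scored.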

Structures are written as SMILES. Results filed as inconclusive are left out. Calls of active or inactive are those of the source. Rule for the calls, unless noted: active = hit-call score of the fitted dose curve at least 0.9, where 1 is the maximum; inconclusive = response in the unintended direction; inactive = score below 0.9.

Hepatocyte nuclear factor 4-alpha (Homo sapiens), sequence (P41235 whole entry, looked up): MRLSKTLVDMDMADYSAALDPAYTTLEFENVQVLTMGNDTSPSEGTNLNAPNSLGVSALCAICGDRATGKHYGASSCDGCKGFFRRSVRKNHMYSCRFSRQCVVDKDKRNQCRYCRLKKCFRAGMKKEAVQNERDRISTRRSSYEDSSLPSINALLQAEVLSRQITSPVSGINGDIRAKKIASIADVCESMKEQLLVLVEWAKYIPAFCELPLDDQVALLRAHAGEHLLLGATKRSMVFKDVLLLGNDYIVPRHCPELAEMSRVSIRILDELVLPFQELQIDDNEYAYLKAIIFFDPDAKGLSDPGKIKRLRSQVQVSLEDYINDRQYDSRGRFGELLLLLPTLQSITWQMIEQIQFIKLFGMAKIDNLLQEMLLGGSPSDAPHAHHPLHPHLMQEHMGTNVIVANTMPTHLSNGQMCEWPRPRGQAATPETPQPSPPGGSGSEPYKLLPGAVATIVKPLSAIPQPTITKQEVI
human Retinoid X Receptor beta (RXRb), RXRB (gene 6257), sequence (P28702 whole entry, looked up, the tested form may be a part): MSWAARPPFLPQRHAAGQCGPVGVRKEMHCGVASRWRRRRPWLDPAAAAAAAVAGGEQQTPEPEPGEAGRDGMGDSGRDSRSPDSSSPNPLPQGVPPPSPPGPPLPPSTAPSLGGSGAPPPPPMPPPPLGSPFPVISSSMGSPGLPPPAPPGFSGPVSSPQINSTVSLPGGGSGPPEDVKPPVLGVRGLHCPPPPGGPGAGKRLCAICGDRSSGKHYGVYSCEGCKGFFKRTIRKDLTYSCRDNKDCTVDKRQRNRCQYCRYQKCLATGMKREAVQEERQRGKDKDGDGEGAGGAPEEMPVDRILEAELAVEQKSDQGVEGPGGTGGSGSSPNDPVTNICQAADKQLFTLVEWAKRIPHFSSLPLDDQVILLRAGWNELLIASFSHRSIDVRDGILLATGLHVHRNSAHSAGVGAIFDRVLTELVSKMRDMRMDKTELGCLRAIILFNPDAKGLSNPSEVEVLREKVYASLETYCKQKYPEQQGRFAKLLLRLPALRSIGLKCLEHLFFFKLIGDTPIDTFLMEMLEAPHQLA
Hepatocyte nuclear factor 6 (Homo sapiens), sequence (Q9UBC0 whole entry, looked up): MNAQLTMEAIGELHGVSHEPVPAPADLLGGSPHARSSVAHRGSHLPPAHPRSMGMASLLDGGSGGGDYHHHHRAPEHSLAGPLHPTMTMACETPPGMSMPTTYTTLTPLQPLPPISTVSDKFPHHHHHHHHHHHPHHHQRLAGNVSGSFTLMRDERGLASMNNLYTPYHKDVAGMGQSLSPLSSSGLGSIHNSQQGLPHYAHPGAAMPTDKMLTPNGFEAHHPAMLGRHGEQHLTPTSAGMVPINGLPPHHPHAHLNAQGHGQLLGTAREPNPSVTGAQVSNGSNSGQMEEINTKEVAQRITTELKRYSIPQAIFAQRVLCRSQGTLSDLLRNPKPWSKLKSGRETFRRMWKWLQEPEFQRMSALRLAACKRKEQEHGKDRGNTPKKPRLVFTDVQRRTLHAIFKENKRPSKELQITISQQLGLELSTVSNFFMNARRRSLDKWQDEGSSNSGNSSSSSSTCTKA
Cellular tumor antigen p53 (Homo sapiens), sequence (P04637 whole entry, looked up): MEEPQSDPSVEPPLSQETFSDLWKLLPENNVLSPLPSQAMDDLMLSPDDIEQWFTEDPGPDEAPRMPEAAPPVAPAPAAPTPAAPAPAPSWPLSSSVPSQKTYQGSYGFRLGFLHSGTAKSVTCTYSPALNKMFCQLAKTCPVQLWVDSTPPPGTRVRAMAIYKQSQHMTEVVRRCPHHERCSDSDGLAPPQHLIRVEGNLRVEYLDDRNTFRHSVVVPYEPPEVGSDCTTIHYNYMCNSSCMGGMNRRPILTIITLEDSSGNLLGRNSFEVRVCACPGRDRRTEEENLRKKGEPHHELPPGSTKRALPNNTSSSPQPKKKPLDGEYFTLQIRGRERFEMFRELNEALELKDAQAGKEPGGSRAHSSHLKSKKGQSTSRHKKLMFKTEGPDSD
Heat shock factor protein 1 (Homo sapiens), sequence (Q00613 whole entry, looked up): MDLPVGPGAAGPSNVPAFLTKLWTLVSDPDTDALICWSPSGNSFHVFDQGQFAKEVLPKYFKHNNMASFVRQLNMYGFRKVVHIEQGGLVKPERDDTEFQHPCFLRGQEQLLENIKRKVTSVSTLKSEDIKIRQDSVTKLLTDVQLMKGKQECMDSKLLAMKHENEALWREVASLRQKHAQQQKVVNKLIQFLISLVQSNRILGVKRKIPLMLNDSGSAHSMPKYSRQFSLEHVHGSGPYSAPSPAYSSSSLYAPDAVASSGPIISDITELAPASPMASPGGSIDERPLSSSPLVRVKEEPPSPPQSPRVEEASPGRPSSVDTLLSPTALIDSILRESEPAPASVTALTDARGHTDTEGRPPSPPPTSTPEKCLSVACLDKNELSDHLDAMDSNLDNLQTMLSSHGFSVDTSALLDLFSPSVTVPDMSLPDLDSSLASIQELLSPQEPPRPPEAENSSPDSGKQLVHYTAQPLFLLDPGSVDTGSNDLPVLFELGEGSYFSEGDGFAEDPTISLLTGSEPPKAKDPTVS

For `C[C@H]1C[C@H]2[C@@H]3CCC4=CC(=O)C=C[C@]4(C)[C@@]3(F)[C@@H](O)C[C@]2(C)[C@@]1(O)C(=O)CO`, the outcome in assay [1], in assay [2], in assay [3], in [4], in assay [5] and in [6] was inactive. For the same molecule, the call in [7], in [8], in assay [9], in [10], in [11] and in assay [12] was inactive. Besides, the result in assay [13] and in [14] was inactive.

As for `F[B-](F)(F)F`, the call in [1], in [15], in [16], in [4], in assay [17] and in [18] was inactive. Further, the molecule was called inactive in [7].

As for `Cc1ccccc1S(N)(=O)=O`, the call in assay [1], in assay [19], in [2], in [3], in [16] and in assay [4] was inactive. The outcome in [5], in assay [6], in [18], in assay [7], in [9] and in [10] was inactive. Also, the outcome in assay [11], in [12], in [20] and in assay [13] was inactive.

On to `CCCCCCCCCCCCCC`, for which the result in [1], in assay [15], in [3], in assay [16], in [4] and in assay [5] was inactive. Moreover, the outcome in [6], in assay [9], in assay [10], in assay [12], in assay [20] and in assay [14] was inactive.

As for `CC(C)=CCOC(=O)c1ccccc1`, the call in [1], in [19], in assay [2], in assay [16], in assay [5] and in assay [6] was inactive. In addition, the molecule was classed as inactive in assay [18], in assay [7], in assay [9], in assay [10], in assay [11] and in assay [20]. The molecule was classed as inactive in [13] and in assay [14].

As for `CC(C)(Oc1ccc(Cl)cc1)C(=O)O`, the outcome in [19], in assay [3], in assay [16], in assay [4], in assay [17] and in assay [18] was inactive. The outcome in [7], in assay [9], in assay [10], in assay [11], in assay [12] and in [20] was inactive. Also, the outcome in [13] and in assay [14] was inactive. Further, the AC50 in assay [8] is 29.8 µM (active).

Take `O=C(O)c1cc(Cl)cc(Cl)c1O`: the molecule was classed as inactive in [2], in assay [15], in assay [16], in [17], in assay [5] and in [6]. Further, the molecule was classed as inactive in assay [7], in assay [8], in [9], in assay [10], in [11] and in [12]. For the same molecule, the outcome in assay [20], in assay [13] and in assay [14] was inactive.

Take `[O-][n+]1ccc(Cl)cc1`: the molecule was classed as inactive in assay [1], in assay [19], in assay [2], in assay [15], in assay [3] and in assay [4]. Moreover, the molecule was called inactive in [17], in assay [5], in [6], in assay [18], in assay [7] and in assay [8]. Also, the call in assay [9] was inactive.

With `CC1=C(CC=O)C(C)(C)CCC1`, the call in assay [1], in [16], in [4], in assay [5], in assay [6] and in assay [7] was inactive. Further, the result in [10], in assay [12], in [20], in assay [13] and in assay [14] was inactive. In addition, the AC50 in assay [18] is 30.2 µM (active).

For `Cc1cc(-n2nc3ccc(Cl)cc3n2)c(O)c(C(C)(C)C)c1`, the outcome in assay [19], in assay [2], in assay [15], in assay [3], in assay [16] and in assay [17] was inactive. Also, the result in assay [5], in assay [7], in [11], in assay [12] and in [20] was inactive.

The term AC50 denotes the concentration giving half of the maximal activity seen.

The values are drawn from PubChem BioAssay (EPA / NIEHS).
